# Assay outcomes from PubChem BioAssay.
# Hits are enriched below; roughly 19% of the tested compounds scored in any of these assays.
# TDP1 cell CPT – qHTS for Inhibitors of human tyrosyl-DNA phosphodiesterase 1 (TDP1): qHTS in cells in presence of CPT | chicken DT40 Tdp1-/-;hTDP1 cells + 20 nM CPT, ATP luminescence, 48 h | Potency, µM (series often up to 46.2 µM), hits mostly inhibitors | 12% of 420,000 active | AID 686979, 2013; also: nearly all actives have a fitted effect of over 55% in size
#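 Chicken DT40 Tdp1-/- cells stably complemented with human TDP1 were seeded at 400 cells/well in medium containing 20 nM camptothecin, exposed to pin-transferred compounds, and grown at 37 °C for at least 48 hr. Viability was read as ATP luminescence.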
# MCF10A rerep – A quantitative high throughput screen for small molecules that induce DNA re-replication in MCF 10a normal breast cells; MCF 10A DNA re-replication, Hoechst nuclear intensity, 48 h; 2.9% of 350,000 active; AID 624296, 2012; Potency, µM (top dose mostly 46.1 µM), usual class: activators; also: nearly all actives have a fitted effect of over 50% in size
# SW480 rereplic – A quantitative high throughput screen for small molecules that induce DNA re-replication in SW480 colon adenocarcinoma cells; AID 624297, 2012; 1.8% of 340,000 active; SW480 DNA re-replication, Hoechst DNA content imaging, 48 h; Potency, µM (series often up to 46.1 µM), usual class: activators; also: nearly all actives have a fitted effect of over 55% in size
#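 Treated cells incubate 48 hr (37 C, 5% CO2), are stained 40 min with Hoechst, and nuclear fluorescence is enumerated; a rise in nuclei with high DNA signal marks re-replication.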
# BCR signal inh – qHTS Assay to Find Inhibitors of Chronic Active B-Cell Receptor Signaling; Potency, µM (highest dose often 46.1 µM), actives largely listed as inhibitors; 0.05% of 340,000 active; ABC-DLBCL IkBa-CBG/CBR reporter, luminescence ratio, 4 h; active = well fitted inhibition curve with a large enough effect in the signal ratio, with a control signal flat, not every such curve was filed as active; inconclusive = small, poorly fitted or top-dose-only effect, or effect the other way, or a change in a side signal; the % refers to the signal ratio
#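 Concentration-response series (up to 46 uM) were applied to TMD8 dual-reporter cells for 4 h at 37C with doxycycline. Green/red ratio, after filter-overlap correction, defined %Activity; red signal alone was normalised to basal cells and zero luminescence.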
# DT40 TDP1 no CPT – qHTS for Inhibitors of human tyrosyl-DNA phosphodiesterase 1 (TDP1): qHTS in cells in absence of CPT. DT40 Tdp1-/- hTDP1 cells, no CPT, ATP luminescence, 48 h. Potency, µM (titrated, usually from 46.2 µM), most hits filed as inhibitors. 15% of 420,000 active. AID 686978, 2013; also: nearly all actives have a fitted effect of over 55% in size
#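 Readout: luminescence from CellTiter-Glo after 30 min in the dark at RT. Cells: DT40 Tdp1-/- with stable hTDP1, 400/well. Exposure: compounds alone, ≥48 hr, 37 °C.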
# IL-1B inflam inh – qHTS for Inhibitors of Inflammasome Signaling: IL-1-beta AlphaLISA Primary Screen | 4.7% of 360,000 active | AID 743279, 2014 | activity change, % at 57.5 µM | THP-1 LPS/ATP IL-1B secretion, AlphaLISA, 16 h; hits give low values; in the data active = activity change below about -50%; inconclusive = mostly about -30% to -49%
#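 THP-1 cells pretreated 1 hr with compounds (up to 57.5 uM final), then stimulated with LPS (250 ng/mL final) plus ATP (1.25 mM final); secreted IL-1B measured by AlphaLISA after 16 hr, decreased signal indicating inhibition.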
# Hits are given with their value; – = inactive; ? = inconclusive; · = no result shown; [ ] = another dose, or the depositor's remark. Unless noted, calls follow the shape of the dose curve; as a rule, active = well fitted curve in the direction sought with a large enough effect; inconclusive = small, poorly fitted or top-dose-only effect, or another doubt; inactive = no such curve, though single readings can be large; an effect the other way counts as inactive or inconclusive.
SMILES,TDP1 cell CPT,MCF10A rerep,SW480 rereplic,BCR signal inh,DT40 TDP1 no CPT,IL-1B inflam inh
C=CCNc1nc(C(=O)OC(C)C(=O)c2ccc(C)cc2)cs1 (configuration not stated),–,–,–,?,?,–
COC(=O)[C@@]12CCCCN1[C@H](c1ccc(-c3ccc4c(c3)OCO4)cc1)[C@H]1C(=O)N(C)C(=O)[C@H]12,13µM,3.7µM,–,–,23µM,–
O=C(NCc1ccccc1Cl)c1ccc(NC(=O)N2CCCCc3ccccc32)cc1,–,·,·,·,–,·
Cc1noc(-c2ccc(NCc3ccccc3)c([N+](=O)[O-])c2)n1,18µM,·,·,·,?,·
CCOc1ccc(S(=O)(=O)NCc2ccccn2)cc1NC(=O)c1ccccc1F,0.651µM,?,0.82µM,?,0.651µM,–
COCC(C)n1c(SCC(=O)Nc2nccs2)nc2ccccc2c1=O (configuration not stated),–,–,–,?,–,–
CC[C@]12c3[nH]c4ccc(OC)cc4c3CCN1C(=O)C(CC(=O)NC/C=C(\C)CCC=C(C)C)C[C@@H]2C(=O)N1CCN(C(=O)c2ccco2)CC1 (some centres not stated),?,?,?,?,?,-53.1
COc1ccc2c(c1)OC(C)CN(CCNC(=O)c1cc3cc(F)ccc3[nH]1)C2 (configuration not stated),–[9.04 µM],·,·,·,?,·
COc1cc(/C=C/c2cc[n+](C)c3ccccc23)cc(OC)c1OC,–,·,·,·,–,·
COCCCn1c(-c2ccco2)nc2ccccc2c1=O,–,–,–,–,–,–
CCCOc1ccc(CC(=O)N/N=C\c2ccc(F)cc2)cc1,–,–,–,?,?,–
CN(Cc1ccco1)c1ncncc1-c1ccc2c(c1)OCO2,?,·,·,·,–,·
C/C(=N\NC(=O)c1ccc(-c2ccccc2)cc1)C1C(=O)c2ccccc2C1=O,21µM,?,–,–,21µM,–
Cc1cccc(NS(=O)(=O)c2ccc(C)c(C(=O)NCc3ccncc3)c2)c1,–,–,–,–,?,–
COC(=O)C1(Cc2cc(-c3ccc(Cl)cc3)no2)CCN(C(=O)OC(C)(C)C)CC1,?,–,–,?,18µM,?
Cc1cccc(NCC(=O)N/N=C/c2cccc(Br)c2)c1,?,–,–,–,?,?
COC(=O)c1cc2sc(Cl)cc2n1CC(=O)Nc1ccc(OC)c(OC)c1OC,–,26µM,–,?,–,–
COc1ccc(NC(=O)CCN2CCN(C/C=C/c3ccccc3)CC2)cc1,–,–,–,–,?,–
Cc1ccc(S(=O)(=O)N2CCC(c3ccncc3)CC2)c(C)c1,21µM,·,·,–,10µM,·
COCCNC(=S)N1CCN(c2cccc(C(F)(F)F)c2)CC1,?,–,–,–,23µM,–
Nc1sc(-c2ccccc2)n[n+]1Cc1cccc2cccnc12,?,–,–,?,23µM,?
O=c1cc(-c2ccccc2)nc2cc(-c3ccc(Br)cc3)[nH]n12,?,3.3µM,–,?,–,–
CCOC(=O)c1c(NC(=O)c2cccnc2)sc(C)c1C,?,–,–,–,–,-54
Cc1cnc(C)c(-c2cccc3c2OC(CNC(=O)c2cc(C)on2)C3)n1 (configuration not stated),–[9.04 µM],·,·,·,–,·
CCN(CC)CCCN(C(=O)c1ccc(Br)cc1)c1nc(-c2ccc(OC)cc2)cs1,–,?,?,–,?,-81.5
SMILES,TDP1 cell CPT,MCF10A rerep,SW480 rereplic,BCR signal inh,DT40 TDP1 no CPT,IL-1B inflam inh
CCOc1ccc(CNC(=O)Cc2ccc(NC(=O)N3CCSc4ncccc43)cc2)cc1,16µM,·,·,·,16µM,·
Cn1ncc(Cl)c1C(=O)NCc1cc(C(C)(C)C)n[nH]1,?,–,–,–,18µM,–
CN1CCN(CC(=O)Nc2nc(-c3c[nH]c4ccccc34)cs2)CC1,–,–,–,?,?,-68.2
O=C(CSc1ncnc2c1oc1ccccc12)N1CCN(c2ccccc2)CC1,?,–,–,·,29µM,–
CCCN1CCc2[nH]c(=S)[nH]c(=O)c2C1,–,–,–,–,–,–
O=C1NC(=O)C(=C2CCOC2=O)N1,–,·,·,·,–,–
CCOC(=O)C1=C(c2ccccc2)NC(SCC(=O)Nc2ccc(C)cc2)=C(C#N)C1c1ccco1 (configuration not stated),?,–,?,·,?,–
CCOc1ccc(CN2CCN(S(=O)(=O)c3ccc(NC(C)=O)cc3)CC2)cc1,?,?,–,–,15µM,–
Oc1ccc2c(c1)c1c3n2CCNC3CCC1 (configuration not stated),–,–,–,–,–,–
COc1cccc(C(=O)NNc2nc(C)cc(C)n2)c1,–,?,0.52µM,–,–,–
Cc1ccccc1OCCOC(=O)c1ccc(S(=O)(=O)N2CCCC2)cc1,–,–,–,–,–,–
C=C1C=C(C)n2ncc(C(=O)Nc3ccc(C)cn3)c2N1,–,·,·,·,?,·
CCO/C(C)=N/n1c2nc3ccccc3nc2c2c(=O)n(C3CCCC3)c(C)nc21,18.4µM,–,–,–,14.6µM,–
COc1ccc(N(CC(=O)Nc2ccccc2C(=O)O)S(=O)(=O)c2ccc(C)c([N+](=O)[O-])c2)cc1,–,–,–,?,–,–
NC(=NCCc1c[nH]c2ccccc12)NC(=O)c1ccc(F)cc1,–,–,–,?,?,-63
COC(=O)c1ccccc1NC(=O)C12CC3CC(C1)CC(n1cnc(Cl)n1)(C3)C2,21µM,–,–,–,16µM,?
COc1ccc(C(=O)CN2CCN(c3cc(C)nc4ccccc34)CC2)cc1,26µM,–,–,–,29µM,–
COCCC1CCCCN1C(=O)c1cc(COc2ccc(C)nc2)on1 (configuration not stated),21µM,–,–,–,23µM,?
O=C(Oc1ccc(-c2nnco2)cc1)N(c1ccccc1)c1ccccc1,?,–,–,?,?,-79
CCCOc1ccc(C2CC(=O)Nc3c2c(=O)n(C)c(=O)n3C)cc1OC (configuration not stated),–,·,·,·,–,·
Cc1ccc(S(=O)(=O)N2CCCCC2CCNC(=O)C(=O)NCc2ccccc2)cc1 (configuration not stated),3.3µM,?,6.5µM,?,2.9µM,–
COc1ccc(-c2csc(CCN3N=C(C)CC3=O)n2)cc1,?,–,–,?,?,-53
N#Cc1cc([N+](=O)[O-])ccc1NC(=O)COC(=O)CN1C(=O)C2CCCCC2C1=O (configuration not stated),?,–,–,–,–,–
COc1ncc2nc(C)c(=O)n(Cc3ccc(F)cc3)c2n1,–,·,·,·,–,·
CCN1CCN(c2cc(C)c3cc(NC(=O)c4cc(OC)cc(OC)c4)ccc3n2)CC1,?,?,?,?,16.4µM,?
CC(=O)SCC(=O)N=c1sc2cc(F)ccc2n1C,?,?,–,·,21µM,–
